A number with no mark means an inactive call. Results filed as inconclusive are left out. A call without a number means that no potency is given here. Active and inactive are the calls of the source. Calls come from the whole dose curve.
Experiments:
[1] = target: Acetylcholinesterase (Homo sapiens) (UniProt P22303); assay: Acetylcholinesterase (AChE) small molecule antagonists: colormetric cell-based qHTS assay (AID 1347395); note: nearly all actives have a fitted effect of over 30% in size; note: potency is the fitted concentration of half-maximal effect
Sequence of Acetylcholinesterase (Homo sapiens) (P22303 whole entry, looked up): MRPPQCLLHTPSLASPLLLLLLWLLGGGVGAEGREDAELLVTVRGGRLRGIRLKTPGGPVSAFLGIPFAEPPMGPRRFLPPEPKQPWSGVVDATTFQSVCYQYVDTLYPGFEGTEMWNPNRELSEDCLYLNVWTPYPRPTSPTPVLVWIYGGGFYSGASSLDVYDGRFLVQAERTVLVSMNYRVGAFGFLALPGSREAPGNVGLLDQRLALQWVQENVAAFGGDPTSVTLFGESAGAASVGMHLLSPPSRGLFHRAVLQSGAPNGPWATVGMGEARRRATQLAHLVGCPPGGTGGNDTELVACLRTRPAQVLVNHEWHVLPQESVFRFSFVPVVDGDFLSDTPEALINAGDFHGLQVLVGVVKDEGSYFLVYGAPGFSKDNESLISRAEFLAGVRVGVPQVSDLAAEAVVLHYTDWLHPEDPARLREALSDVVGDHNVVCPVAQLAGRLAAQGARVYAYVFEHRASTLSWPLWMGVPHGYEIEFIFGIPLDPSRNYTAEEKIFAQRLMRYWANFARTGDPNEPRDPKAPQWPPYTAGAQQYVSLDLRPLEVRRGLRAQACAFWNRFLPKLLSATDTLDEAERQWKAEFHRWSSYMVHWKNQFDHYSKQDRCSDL
Method in brief: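 In this cell-based qHTS, attached SH-SY5Y cells were treated with test chemicals for 30 min, after which acetylthiocholine hydrolysis was followed by DTNB colour development over 90 min at 37 C.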

[2] = target: Acetylcholinesterase (Homo sapiens) (UniProt P22303); assay: Acetylcholinesterase (AChE) small molecule antagonists: enzyme-based qHTS assay (AID 1347397); conditions: Potency: AChE enzyme activity inhibition; outcome: AChE enzyme activity inhibition; note: nearly all actives have a fitted effect of over 55% in size; note: potency is the fitted concentration of half-maximal effect
Method in brief: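 Absorbance-based detection of thiocholine with DTNB served as the read-out. Recombinant human AChE was exposed to compound for 30 min at RT before a 10 min RT incubation with acetylthiocholine.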

[3] = target: Acetylcholinesterase (Homo sapiens) (UniProt P22303); assay: Acetylcholinesterase (AChE) small molecule antagonists: fluorescence cell-based qHTS assay (AID 1347398); conditions: Potency: AChE activity; outcome: AChE activity; note: nearly all actives have a fitted effect of over 50% in size; note: potency is the fitted concentration of half-maximal effect
Method in brief: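 Fluorimetric cell-based assay: intact SH-SY5Y cells, 30 min compound preincubation at 37 C, acetylthiocholine substrate with thiol probe Thiolite Green, 40 min RT development, fluorescence 490/520 nm.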

[4] = target: Acetylcholinesterase (Homo sapiens) (UniProt P22303); assay: Acetylcholinesterase (AChE) small molecule antagonists: enzyme-based qHTS assay with human liver microsomes (AID 1347399); conditions: Potency: qHTS inhibition; outcome: qHTS inhibition; note: nearly all actives have a fitted effect of over 60% in size
Method in brief: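 Recombinant human AChE (50 mU/mL in the enzyme mix) and human liver microsomes (0.25 mg/mL final) were preincubated with compound and NADPH (0.25 mg/mL final) for 30 min at 37 C. Acetylthiocholine/DTNB was then added; thiocholine was read colorimetrically after 10 min at room temperature.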

SMILES	Potency [1]	Potency [2]	Potency [3]	Potency [4]	activity, negative = inhibition [1]	activity change, negative = inhibition [2]	activity change, negative = inhibition [3]	activity change, negative = inhibition [4]
O=C(NCCO[N+](=O)[O-])c1cccnc1	inactive	inactive	inactive	inactive				
CC1=C(/C=C/C(C)=C/C=C/C(C)=C\C=O)C(C)(C)CCC1	inactive	inactive	inactive	inactive				
CCCCCCCCCCCCCCCCCCCl					-3.15% [at 10.5 µM]	-0.128% [at 10.5 µM]	5.41% [at 10.5 µM]	0.243% [at 10.5 µM]
Cc1nc(-c2ccc(Cl)cc2)oc1COC(C)(C)C(=O)O	inactive	inactive	inactive	inactive				
COc1ccc(-c2ccc3cc(C(=O)O)ccc3c2)cc1C12CC3CC(CC(C3)C1)C2	inactive	inactive	inactive	inactive				
COc1ccc2c(c1)c1c3n2CCN(C)C3=NCC1	inactive	inactive	inactive	inactive				
CCCSS/C(CCO)=C(\C)N(C=O)Cc1cnc(C)nc1N	inactive	inactive	inactive	inactive				
COCc1ccc(COC)cc1	inactive	inactive	inactive	inactive				
CCCCCCCCCCOCC(O)CN (stereo not given)	inactive	inactive	inactive	inactive				
CCCC(=O)OCC	inactive	inactive	inactive	inactive				
CCCOC(=O)c1ccc(N)cc1	inactive	inactive	inactive	inactive				
O=S(=O)(c1ccccc1)c1ccc(Cl)cc1	inactive	inactive	inactive	inactive				
C=C1C[C@@]23CC[C@H]4[C@@](C)(CCC[C@@]4(C)C(=O)O[C@@H]4O[C@H](CO)[C@@H](O)[C@H](O)[C@H]4O)[C@@H]2CC[C@]1(O[C@@H]1O[C@H](CO)[C@@H](O)[C@H](O[C@@H]2O[C@H](CO)[C@@H](O)[C@H](O)[C@H]2O)[C@H]1O[C@@H]1O[C@H](CO)[C@@H](O)[C@H](O)[C@H]1O)C3	inactive	inactive	inactive	inactive				
OCCCc1cccnc1	inactive	inactive	inactive	inactive				
CC(=O)[C@H]1[C@H](C#N)C[C@H]2[C@@H]3CC=C4C[C@@H](O)CC[C@]4(C)[C@H]3CC[C@@]21C	inactive	inactive	inactive	inactive				
CCC(C)COC(=O)CC(C)C (stereo not given)	inactive	inactive	inactive	inactive				
CC(C)(C)C(=O)OCOC(=O)C1N2C(=O)CC2S(=O)(=O)C1(C)C (stereo not given)	inactive	inactive	inactive	inactive				
CCCCCCCCCCCCCCCCCl					0.0979% [at 23.6 µM]	0.4% [at 23.6 µM]	-0.0126% [at 23.8 µM]	2.03% [at 23.6 µM]
OC/C=C/CO	35.5 µM (active)	inactive	inactive	inactive				
CCCCOCCOC(=O)COc1nc(Cl)c(Cl)cc1Cl	inactive	inactive	inactive	inactive				

SMILES	Potency [1]	Potency [2]	Potency [3]	Potency [4]	activity, negative = inhibition [1]	activity change, negative = inhibition [2]	activity change, negative = inhibition [3]	activity change, negative = inhibition [4]
CC(C)c1ccc(C#N)cc1	inactive	inactive	inactive	inactive				
CC1COc2ccccc2N1 (stereo not given)	inactive	inactive	inactive	inactive				
[K+]	inactive	inactive	inactive	inactive				
CC(=O)c1ccc2c(c1)[C@H](NC(=O)c1ccc(F)cc1)[C@@H](O)C(C)(C)O2	inactive	inactive	inactive	inactive				
C/C=C/C(=O)C1=C(C)C=CCC1(C)C	inactive	inactive	inactive	inactive				
CC(C)(O)C(=O)O	inactive	inactive	inactive	inactive				
CCCCCCCCC(C)=O	inactive	inactive	inactive	inactive				
O=Cc1cc(O)ccc1Br	inactive	inactive	inactive	inactive				
CC(=O)c1ccc2c(c1)Cc1ccccc1-2	inactive	inactive	inactive	inactive				
COC(=O)/C=C\C(=O)O	inactive	inactive	inactive	inactive				
FC(F)(F)c1ccc(Cl)cc1Cl	inactive	inactive	inactive	inactive				
CCCCOC(=O)CCCCCCCC(=O)OCCCC	inactive	inactive	inactive	inactive				
C=CC(=O)OCCOCC(CC)(COCCOC(=O)C=C)COCCOC(=O)C=C	inactive	inactive	inactive	inactive				
CCCCNc1ccc(C(=O)OCCOCCOCCOCCOCCOCCOCCOCCOCCOC)cc1	inactive	inactive	inactive	inactive				
C=C(C)C(=O)OCCCC	inactive	inactive	inactive	inactive				
Nc1ncnc2c1ncn2[C@H]1CC[C@@H](CO)O1	inactive	inactive	inactive	inactive				
CN1CCCC(n2nc(Cc3ccc(Cl)cc3)c3ccccc3c2=O)CC1 (stereo not given)	17.4 µM (active)	27.5 µM (active)	13.8 µM (active)	inactive				
CC(C)COC(=O)C(C)C	inactive	inactive	inactive	inactive				
CC(C)=CCCC(C)O (stereo not given)	inactive	inactive	inactive	inactive				
CCCCCCCCCC#N	inactive	inactive	inactive	inactive				
